Measurements reported in PubChem BioAssay (NCI).
This is part of a sample that, as a whole, favours compounds with a hit. Of some 83,000 tested, about 20% had one in any assay.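 Step 1: grow cells in 96-well plates. Step 2: add test compound at a single concentration. Step 3: incubate 48 h. Step 4: record percent growth.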 Activity calls are given as the source filed them. Rule for the calls: active = growth percent below 10; inactive = the rest.

Legend:
Assay in all cases: NCI-60 one-dose screen, 48 h (100 = growth as untreated, 0 = no growth, -100 = all killed)
Details in all cases: 10 µM unless noted
[1] = tested on: SK-MEL-2 melanoma
[2] = tested on: EKVX NSCLC
[3] = tested on: SN12C renal
[4] = tested on: UO-31 renal
[5] = tested on: TK-10 renal
[6] = tested on: ACHN renal
[7] = tested on: CCRF-CEM leukemia
[8] = tested on: MOLT-4 leukemia
[9] = tested on: SR leukemia
[10] = tested on: RPMI-8226 leukemia
[11] = tested on: OVCAR-8 ovarian
[12] = tested on: OVCAR-5 ovarian
[13] = tested on: OVCAR-4 ovarian
[14] = tested on: SK-OV-3 ovarian
[15] = tested on: IGROV1 ovarian
[16] = tested on: OVCAR-3 ovarian
[17] = tested on: HS 578T breast
[18] = tested on: NCI/ADR-RES ovarian
[19] = tested on: T-47D breast
[20] = tested on: A498 renal

Measured: growth

N#Cc1c(NC(=O)c2cccs2)[n+]([O-])c2cc(C(F)(F)F)ccc2[n+]1[O-]
active: [15] -54.2%
inactive: [1] 55.8% | [2] 87.1% | [3] 108% | [4] 80.5% | [5] 104% | [6] 102% | [7] 94.7% | [8] 75.9% | [9] 79.8% | [10] 95.5% | [11] 95.4% | [12] 111% | [13] 94.1% | [14] 97.2% | [16] 81.9% | [17] 84.5% | [18] 107% | [19] 90.2%

Cn1nc(C(F)(F)F)c(-c2cc(C(F)(F)F)cc(C(F)(F)F)c2)c1-c1ccc(OCc2ccc(Cl)cc2)cc1O
active: [1] -34% | [2] 7.7% | [3] 7.93% | [4] -1.27% | [5] 9.29% | [6] 7.22% | [7] 6.82% | [8] -11.7% | [9] -4.24% | [10] -14.5% | [11] 8.36% | [14] -13.5% | [16] 7.02% | [17] 4.39% | [18] 1.98%
inactive: [12] 29.1% | [13] 20.7% | [15] 31.4%

COc1cc2cc(c1Cl)N(C)C(=O)C[C@H](OC(=O)[C@H](C)N(C)C(=O)CCS)C[C@]1(C)O[C@H]1[C@H](C)[C@@H]1C[C@@](O)(NC(=O)O1)[C@H](OC)/C=C/C=C(\C)C2
active: [16] -4.97%
inactive: [1] 20% | [2] 38.8% | [3] 28.2% | [4] 47.4% | [5] 62.4% | [6] 25.4% | [8] 13.1% | [9] 12.2% | [10] 24.4% | [11] 13.7% | [12] 44% | [13] 28.8% | [14] 18.7% | [15] 18.5% | [17] 20.9% | [18] 10.5% | [19] 61.2%

COc1ccc2nc3c(n2c1)C(=O)C(=O)c1ccccc1-3
inactive: [5] 48.4% | [7] 20.8% | [14] 24.8% | [19] 21.4%
active: [1] -74.7% | [2] -53.6% | [3] -88.1% | [4] -64.4% | [6] -51.3% | [8] 2.85% | [9] -1.54% | [10] -0.676% | [11] 9.51% | [12] -79.9% | [13] -81.3% | [15] 0.7% | [16] -22.8% | [17] -6.35% | [18] -7.37%

CC(=O)ON1CCCC(P(=O)(OCOC(=O)C(C)(C)C)OCOC(=O)C(C)(C)C)C1=O (stereo not given)
inactive: [12] 17.7% | [13] 13.3% | [19] 16.4%
active: [1] 9.04% | [2] 9.78% | [3] -1.1% | [4] -8.25% | [5] 1.68% | [6] 6.57% | [7] -7.6% | [8] -25.4% | [9] -22.3% | [10] -47.5% | [11] -0.681% | [14] 6.56% | [15] -28.4% | [16] 2.58% | [17] 1.28% | [18] -2.01%

CNCc1cccc2c1OCCOCCOCCN(CCN1CCOCC1)S(=O)(=O)c1ccc(cc1)-c1cnc(N)c(n1)C(=O)N2
inactive: [1] 60.9% | [2] 74.8% | [3] 68.4% | [4] 55.6% | [5] 43.9% | [6] 36.7% | [7] 18% | [10] 54.8% | [11] 62.2% | [12] 119% | [13] 54.8% | [14] 17.3% | [15] 47.9% | [16] 49.4% | [17] 47.5% | [18] 108% | [19] 101%
active: [8] -1.99% | [9] 7.93%

Cc1cc(NC(=O)CNc2nc(Oc3ccc(F)cc3)nc(-c3ccc(F)cc3)n2)ccc1Cl
inactive: [1] 103% | [2] 98.6% | [3] 100% | [4] 97% | [5] 96.5% | [6] 112% | [7] 95.3% | [8] 80.1% | [9] 85.2% | [10] 96.6% | [11] 102% | [12] 103% | [13] 105% | [14] 93.7% | [15] 106% | [16] 116% | [17] 85.8% | [18] 101% | [19] 91.3%

COc1ccc(C(=O)c2cc(OC)c(OC)c(OC)c2)cc1OC(=O)C(Cl)(Cl)Cl
active: [7] 8.37% | [9] 6.59% | [11] 2.55% | [14] 8.13% | [16] -13.5% | [18] 9.28%
inactive: [1] 29.8% | [2] 61.3% | [3] 30.9% | [4] 39.1% | [5] 65.6% | [6] 31.8% | [8] 11.8% | [10] 17.9% | [12] 63.8% | [13] 59.7% | [15] 15.9% | [17] 38.9% | [19] 63%

Nc1c(C(=O)Nc2cccc3ccccc23)sc2nc3c(cc12)CCCCCC3
inactive: [2] 41.6% | [3] 46% | [4] 55% | [5] 55.3% | [6] 57.4% | [7] 11.2% | [8] 21% | [9] 19.1% | [10] 30.4% | [11] 19.8% | [12] 49.3% | [13] 59% | [14] 25.7% | [15] 44.8% | [17] 28.6% | [18] 20.6% | [19] 36.5%
active: [1] 5.93% | [16] -36.8%

C=C1C(=O)O[C@H]2[C@H]1CC/C(COC(=O)c1cccnc1)=C\CC[C@@]1(C)O[C@@H]21
inactive: [1] 88.3% | [2] 71.8% | [3] 51.8% | [4] 69.9% | [5] 63.1% | [6] 45.2% | [8] 71.5% | [9] 21% | [10] 28.5% | [11] 86.4% | [12] 73.8% | [13] 70% | [14] 86.1% | [15] 64.8% | [16] 26.4% | [17] 89.9% | [18] 93.5% | [19] 55.7%
active: [7] 3.51%

COc1ccc(Sc2[nH]c(C(C)=O)c3ccccc23)cc1
inactive: [1] 57.8% | [2] 30.9% | [3] 87.5% | [4] 73.5% | [5] 58.9% | [6] 80.9% | [7] 39.6% | [8] 48.5% | [10] 41.4% | [11] 88% | [12] 94.1% | [13] 71.2% | [14] 19% | [15] 83.6% | [16] 68.3% | [17] 83.9% | [18] 40.8% | [19] 56.5%
active: [9] 8.36%

COc1ccc(-c2nc(C#N)c(NCC(c3ccco3)N3CCCC3)o2)cc1 (stereo not given)
inactive: [1] 53.3% | [2] 54.2% | [3] 49.5% | [4] 51.5% | [5] 82.1% | [20] 42.6% | [7] 18.4% | [8] 29.7% | [9] 21.1% | [10] 24.2% | [11] 45.1% | [12] 69% | [13] 52.6% | [14] 30.4% | [15] 56.5% | [16] 22% | [17] 39.4% | [18] 10.2%

N#CCNc1ccc(C(=O)O)cc1
inactive: [1] 108% | [2] 104% | [3] 103% | [4] 101% | [5] 97.4% | [6] 111% | [7] 99.3% | [8] 96.3% | [9] 99.2% | [10] 102% | [11] 102% | [12] 120% | [13] 117% | [14] 105% | [15] 103% | [16] 110% | [17] 105% | [18] 105% | [19] 99.2%

COc1cc(NCC(=O)Nc2cc(Nc3cccc(C(F)(F)F)c3)ncn2)c(Cl)c(OC)c1Cl
inactive: [1] 89.5% | [2] 90.6% | [3] 101% | [4] 64.2% | [5] 101% | [20] 71.5% | [7] 72.5% | [8] 76.2% | [9] 72.2% | [10] 83.5% | [11] 94.1% | [12] 98.2% | [13] 99.2% | [14] 93.6% | [15] 95.3% | [16] 95.5% | [17] 82.2% | [18] 96.3%

COc1ccc(-c2cc(-c3nnc(SCC(=O)Nc4ccc(C(C)=O)cc4)o3)c3ccccc3n2)cc1
inactive: [1] 40.1% | [2] 23.2% | [20] 18.3% | [7] 32.7% | [8] 23% | [12] 71.4% | [14] 17.8%
active: [3] -40.5% | [4] -70.7% | [5] -28.8% | [9] -19.5% | [10] -19.8% | [11] -21% | [13] -49.6% | [15] 9.74% | [16] -20.6% | [17] -8.38% | [18] 6.03% | [19] 0.593%

COc1cc(C(=O)Nc2cc(O)c(C/C=C(\C)CCC=C(C)C)c(O)c2)cc2c1O[C@]1(C)CC[C@@H](O)C(C)(C)[C@H]1C2
active: [1] 5.69% | [4] -31.9% | [20] -25.7% | [7] 7.08% | [8] -2.24% | [9] 1.41% | [10] -23.6% | [16] 5.54% | [17] -1.79% | [19] 9.68%
inactive: [2] 31.7% | [3] 26.5% | [5] 40.9% | [11] 29.9% | [12] 48.5% | [13] 32.8% | [14] 17.9% | [15] 33.7% | [18] 57.7%
